# Assay results: PubChem BioAssay
# Values without a mark were called inactive. The rule behind the calls is not given here. Where a SMILES comes first, the peptide text is derived from it. The star is where a group is joined. Cbz = O=C(OCc1ccccc1)*
# Tested on: Aerobactin synthetase IucA (Klebsiella pneumoniae, hypervirulent)
# Assay: biochemical IucA inhibition screen of LOPAC library by absorbance (AID 1346212);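 note: 100% = no compound wells and 0% = no enzyme wells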
# Settings: IucA enzyme assay, absorbance (OD) readout; active compounds read low;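 tested at 8 µM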
row,Structure (SMILES),remaining activity
1,C(=C\c1ccccc1)/CN1CCN(C(c2ccccc2)c2ccccc2)CC1,113%
2,COc1ccc2c(c1)c(CC(=O)O)c(C)n2Cc1ccc(Cl)cc1,99.3%
3,NC[C@@H]1O[C@H](O[C@H]2[C@@H](O)[C@H](O[C@@H]3[C@@H](O)[C@H](N)C[C@H](N)[C@H]3O[C@H]3O[C@H](CO)[C@@H](O)[C@H](O)[C@H]3N)O[C@@H]2CO)[C@H](N)[C@@H](O)[C@@H]1O,104%
4,CC(C)[C@H](NC(=O)OCc1ccccc1)C(=O)N[C@H](C=O)Cc1ccccc1 (Cbz-Val-Phe-aldehyde),106%
5,CCN1/C(=C/C(C)=O)Sc2ccc(OC)cc21,123%
6,Cc1nc2c(OCc3ccccc3)cccn2c1CC#N,126%
7,Cn1cnc2c(NCc3ccccc3)nc(NCCO)nc21,119%
8,CC(C)NCC(O)COc1ccc(CCOCC2CC2)cc1 (stereo not drawn),123%
9,C[C@H](Cc1ccccc1)Nc1ncnc2c1ncn2[C@@H]1O[C@H](CO)[C@H](O)C1O (stereo partly drawn),118%
10,CC(=O)OCC(=O)[C@@]1(O)CC[C@H]2[C@@H]3CCC4=CC(=O)CC[C@]4(C)[C@H]3C(=O)C[C@@]21C,102%
11,N=C(N)N1CCc2ccccc2C1,106%
12,NC(N)=NC(N)=Nc1cccc(Cl)c1,102%
13,C[N+](C)(CCCCCC[N+](C)(C)CCCN1C(=O)c2cccc3cccc(c23)C1=O)CCCN1C(=O)c2cccc3cccc(c23)C1=O,100%
